# Assay outcomes: PubChem, National Center for Advancing Translational Sciences (NCATS)
# In the library only some 19% were active in any assay of this set; here they are far more common.
# DT40 TDP1 no CPT = qHTS for Inhibitors of human tyrosyl-DNA phosphodiesterase 1 (TDP1): qHTS in cells in absence of CPT. DT40 Tdp1-/- hTDP1 cells, no CPT, ATP luminescence, 48 h. Potency, µM (titrated, usually from 46.2 µM), most hits filed as inhibitors. 420,000 tested, 15% active. AID 686978, 2013; also: nearly all actives have a fitted effect of over 55% in size
#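 Cells were dispensed at 400 per well, compounds added by pin tool, plates incubated ≥48 hr at 37 °C, then CellTiter-Glo added for 30 min at room temperature before luminescence reading. Line: DT40 Tdp1-/- complemented with hTDP1; camptothecin omitted.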
# TDP1 cell CPT = qHTS for Inhibitors of human tyrosyl-DNA phosphodiesterase 1 (TDP1): qHTS in cells in presence of CPT | AID 686979, 2013 | chicken DT40 Tdp1-/-;hTDP1 cells + 20 nM CPT, ATP luminescence, 48 h | Potency, µM (top dose mostly 46.2 µM), most hits filed as inhibitors | 420,000 tested, 12% active; also: nearly all actives have a fitted effect of over 55% in size
#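 Chicken DT40 Tdp1-/- cells stably complemented with human TDP1 were seeded at 400 cells/well in medium containing 20 nM camptothecin, exposed to pin-transferred compounds, and grown at 37 °C for at least 48 hr. Viability was read as ATP luminescence.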
# HT1080 IDH1KD tx = qHTS for induction of synthetic lethality in tumor cells producing 2HG: qHTS for the HT-1080-IDH1KD cell line; HT-1080 IDH1 knockdown viability, ATP luminescence, 48 h; Potency, µM (doses to about 46.1 µM), most hits filed as cytotoxic; 360,000 tested, 2% active; AID 686971, 2013
#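 Luminescent ATP read-out (CellTiter-Glo, 10 min at room temperature) after 48 h compound exposure at 37 °C gave viability of IDH1-knockdown HT-1080 cells. Activity was normalised to DMSO and cell-free wells, then fitted as concentration-response curves.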
# HT1080NT lethal = qHTS for induction of synthetic lethality in tumor cells producing 2HG: qHTS for the HT-1080-NT fibrosarcoma cell line. HT-1080-NT fibrosarcoma viability, CellTiter-Glo ATP luminescence, 48 h. Potency, µM (series often up to 46.1 µM), hits mostly cytotoxic. 360,000 tested, 1.6% active;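 also: NT is the 2HG producing partner of a matched IDH1 knockdown line; nearly all actives have a fitted effect of over 55% in size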
#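 A 48-hour cytotoxicity screen used HT-1080-NT cells plated 2 hours before compound delivery. ATP-based CellTiter-Glo luminescence measured viability, normalized to DMSO and no-cell controls.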
# IL-1B inflam inh = qHTS for Inhibitors of Inflammasome Signaling: IL-1-beta AlphaLISA Primary Screen. 360,000 tested, 4.7% active. THP-1 LPS/ATP IL-1B secretion, AlphaLISA, 16 h; active compounds read low. AID 743279, 2014. activity change, % at 57.5 µM; in the data active = activity change below about -50%; inconclusive = mostly about -30% to -49%
#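 Secreted IL-1B measured by AlphaLISA bead assay after 16 h compound exposure of THP-1 cells; compounds (final up to 57.5 uM) added 1 h before LPS (250 ng/mL) and ATP (1.25 mM) stimulation; lower signal means less secretion.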
# A number is an active result; – = inactive; ? = inconclusive; · = not tested or not shown. Unless noted, calls follow the shape of the dose curve; as a rule, active = well fitted curve in the direction sought with a large enough effect; inconclusive = small, poorly fitted or top-dose-only effect, or another doubt; inactive = no such curve, though single readings can be large; an effect the other way counts as inactive or inconclusive.
SMILES,DT40 TDP1 no CPT,TDP1 cell CPT,HT1080 IDH1KD tx,HT1080NT lethal,IL-1B inflam inh
CCCSc1ncnc2c1c(-c1ccccc1)cn2-c1ccccc1OC,20.6µM,?,·,·,·
Cc1onc(-c2c(Cl)cccc2Cl)c1C(=O)c1c[nH]c(C(=O)NCC2CCCO2)c1 (centres undefined),13µM,?,–,–,–
Cc1ccc(CN(C(=O)Nc2cccc(Cl)c2)c2ccccn2)cc1,16.4µM,?,·,·,·
O=C(NCCc1ccccc1)c1ccc2c(c1)N(Cc1ccc(F)cc1)C(=O)c1ccccc1S2,?,–,·,·,·
CN(c1ccccc1)S(=O)(=O)c1ccc(Cl)c(C(=O)Nc2ccccc2N2CCOCC2)c1,7.3µM,8.2µM,–,–,–
CSc1ccc(C(=O)C2CCCN(C(=O)CCn3cncn3)C2)cc1 (centres undefined),–,–,–,–,–
COc1ccc(-c2nc(CSc3nc4ncccc4[nH]3)c(C)o2)cc1OC,20.6µM,?,·,·,·
NC(N)=N/N=C/c1ccc(Cl)c(Cl)c1,16µM,13µM,?,?,-97
CCOc1ccc(NC(=O)N(Cc2c[nH]c3ccccc23)C2CCCCC2)cc1,18.4µM,8.2µM,·,·,·
COc1ccc(C(CNC(=O)c2ccc(S(=O)(=O)N3CCCC3)cc2)N(C)C)cc1OC (centres undefined),–,?,–,–,–
CC(CCc1ccccc1)NC(=O)c1ccc(NC(=O)c2cccc(Br)c2)cc1 (centres undefined),?,?,–,–,–
O=C(c1ccc2ccccc2c1)C1CCCN(C(=O)c2noc3c2CCCC3)C1 (centres undefined),?,?,–,–,-72
O=c1/c(=C/c2ccco2)sc2n1CN(c1cccc(Br)c1)CN=2,–,–,–,–,-50
O=C(NCc1ccc(F)cc1)C1CCC(=O)N1C1CCCCC1 (centres undefined),–,–,–,–,–
Cc1ccc2c(c1)NC(=O)C(CC(=O)Nc1ccc(Br)c(C)c1)O2 (centres undefined),–,–,–,–,–
CCOC(=O)CCC(=O)NNC(=O)c1ccc(NC(=O)c2ccccc2)cc1,?,18µM,–,–,–
CN(C)S(=O)(=O)c1ccc(Nc2nc(C3CC3)nc3c2nnn3Cc2ccccc2Cl)cc1,8.2µM,9.2µM,5.8µM,?,–
COc1cccc(NC(=O)CSc2nc3ccccc3cc2Cc2ccccc2)c1,?,?,–,–,–
Cc1ccc(Cn2ccc(NC(=O)c3c(-c4ccccc4Cl)noc3C)n2)cc1,?,–,–,–,–
O=C1CN(c2nc(-c3cccs3)nc3sc4c(c23)CCCC4)CCN1,?,?,13µM,?,-93.6
CCNC(=O)C1CCCN(Cc2ccc(OCc3ccccc3)cc2)CC1 (centres undefined),7.3µM,18µM,–,?,–
O=C(CCCCn1c(=O)c2ccccc2n(CC(=O)Nc2ccc(F)cc2F)c1=O)NCc1ccccc1Cl,–,–,·,·,·
O=C(CCCc1nc2ccccc2s1)Nc1nccs1,–,–,–,–,–
COc1ccc(CNC(=O)c2cc3cccc4c3n2CC(C)S4)cc1OC (centres undefined),23.1µM,?,·,·,·
O=C1NC(=Nc2ccc(F)cc2)SC1Cc1ccc(F)cc1 (centres undefined),?,?,–,–,?
SMILES,DT40 TDP1 no CPT,TDP1 cell CPT,HT1080 IDH1KD tx,HT1080NT lethal,IL-1B inflam inh
O=C(CSc1cccc2cccnc12)N/N=C/c1ccc(O)cc1,?,?,–,–,–
N#CC1=C2CCCCC2(O)NC1=O (centres undefined),–,–,–,–,–
O=C(c1cc(S(=O)(=O)N2CCOCC2)c(Cl)cc1Cl)N1CCCCC1,–,–,–,–,–
CCCCC(=O)NC(=S)Nc1cccc(NC(=O)c2ccccc2)c1,23µM,?,?,–,?
CC(C)(C)C1CCc2c(sc(NC(=O)CSc3ncn[nH]3)c2C#N)C1 (centres undefined),?,?,11µM,11µM,?
CC1CCN(c2ccc3nnc(CCC(=O)N4CCN(c5ccccc5F)CC4)n3n2)CC1,14.6µM,23.1µM,–,–,–
CCN(CC(=O)Nc1ccc(NC(C)=O)cc1)C(=O)Cc1ccc(Cl)c(Cl)c1,?,–,–,–,–
CCOC(=O)c1c(C)[nH]c(-c2csc(C)n2)c1C,13µM,?,–,–,–
O=C(CCNS(=O)(=O)/C=C/c1ccccc1)NCCc1c[nH]c2ccccc12,–,–,–,–,–
O=C(C1CCN(Cc2ccc(F)cc2)CC1)N(CCO)Cc1ccccc1,–,–,–,–,–
CC(C)c1ccc(OCC(O)CN2CCN(c3ccccc3)CC2)cc1 (centres undefined),?,?,16µM,?,-74
COc1ccc(N2CCN(c3oc(COc4ccccc4)nc3C#N)CC2)cc1,?,?,–,–,–
Cc1nc(SCC(=O)c2cc3ccccc3oc2=O)c(C#N)c(-c2cccs2)c1C(=O)Nc1ccccc1,?,20.6µM,–,–,–
COC(=O)Cc1[nH]n(-c2nc3ccccc3s2)c(=O)c1C(C)=O,10µM,–,–,–,–
CCn1nc(C)c([N+](=O)[O-])c1C(=O)NNC(=O)c1ccccc1Cl,–,–,–,–,–
